Laboratory results published in the supplement of paper PMC11732987, “Enantioselective OTUD7B fragment discovery through chemoproteomics screening and high-throughput optimisation” (Communications Chemistry, 2025).

Assays:
Test in all cases: log2 ratio of Biotin-Ahx-Ub-VS probe labelling (fragment/DMSO); higher = less target engagement (more negative = stronger competition), active = hit call of the paper (q ≤ 0.05, log2 ratio ≤ -1)
Settings in all cases: compound concentration: 200 uM; treatment time: 3 h
OTUD6B = target: T1, OTUD6B (UniProt Q8N6M0)
T1 sequence (whole entry): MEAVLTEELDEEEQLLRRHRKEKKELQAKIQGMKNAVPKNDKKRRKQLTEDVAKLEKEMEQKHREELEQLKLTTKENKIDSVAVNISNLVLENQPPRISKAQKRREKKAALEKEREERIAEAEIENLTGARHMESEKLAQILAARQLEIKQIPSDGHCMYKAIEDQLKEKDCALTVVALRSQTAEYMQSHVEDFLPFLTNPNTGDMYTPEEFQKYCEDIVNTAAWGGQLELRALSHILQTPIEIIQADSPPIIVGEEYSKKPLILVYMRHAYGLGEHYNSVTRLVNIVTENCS
Outline: (§1)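 HEK293T lysate (495 µg per sample, in Tris/CHAPS/IGEPAL buffer with protease inhibitors) was treated in triplicate with fragment at 200 µM or with DMSO for 3 h. It was then treated with Biotin-Ahx-Ub-VS (0.5 µM final) for 1 h. Labelled DUBs were NeutrAvidin-enriched, digested with LysC and trypsin, and run by diaPASEF LC-MS/MS. Spectronaut label-free quantities were global-median-normalised. Values are average log2 ratios fragment/DMSO by unpaired t-test, using proteins with ≥2 unique peptides.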

OTUD7B = target: T2, OTUD7B (UniProt Q6GQQ9)
T2 sequence (whole entry): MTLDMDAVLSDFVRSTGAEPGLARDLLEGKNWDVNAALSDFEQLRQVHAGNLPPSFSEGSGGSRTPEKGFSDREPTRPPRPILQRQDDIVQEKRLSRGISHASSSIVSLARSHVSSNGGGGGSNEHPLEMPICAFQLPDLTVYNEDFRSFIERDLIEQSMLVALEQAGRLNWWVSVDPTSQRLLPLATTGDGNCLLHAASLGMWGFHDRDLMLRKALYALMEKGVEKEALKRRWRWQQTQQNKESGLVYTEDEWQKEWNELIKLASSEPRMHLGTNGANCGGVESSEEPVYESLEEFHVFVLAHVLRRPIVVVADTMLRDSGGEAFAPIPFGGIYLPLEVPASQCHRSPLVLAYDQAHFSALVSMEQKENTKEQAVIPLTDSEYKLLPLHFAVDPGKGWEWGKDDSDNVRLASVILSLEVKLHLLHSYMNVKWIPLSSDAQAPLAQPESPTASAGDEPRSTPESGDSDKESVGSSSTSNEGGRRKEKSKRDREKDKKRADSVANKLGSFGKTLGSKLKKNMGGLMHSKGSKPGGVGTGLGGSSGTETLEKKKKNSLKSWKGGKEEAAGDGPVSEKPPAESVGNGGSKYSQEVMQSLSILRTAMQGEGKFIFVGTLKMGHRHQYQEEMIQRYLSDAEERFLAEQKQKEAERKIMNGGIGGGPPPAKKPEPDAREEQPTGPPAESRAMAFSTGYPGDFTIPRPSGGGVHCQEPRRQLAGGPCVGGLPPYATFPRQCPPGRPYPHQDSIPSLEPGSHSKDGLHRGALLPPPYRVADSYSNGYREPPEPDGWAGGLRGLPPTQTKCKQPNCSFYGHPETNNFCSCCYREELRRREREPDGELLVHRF
Outline: as §1

PRPF8 = PRPF8 (UniProt Q6P2Q9)
Outline: as §1

PSMD7 = target: T3, PSMD7 (UniProt P51665)
T3 sequence (whole entry): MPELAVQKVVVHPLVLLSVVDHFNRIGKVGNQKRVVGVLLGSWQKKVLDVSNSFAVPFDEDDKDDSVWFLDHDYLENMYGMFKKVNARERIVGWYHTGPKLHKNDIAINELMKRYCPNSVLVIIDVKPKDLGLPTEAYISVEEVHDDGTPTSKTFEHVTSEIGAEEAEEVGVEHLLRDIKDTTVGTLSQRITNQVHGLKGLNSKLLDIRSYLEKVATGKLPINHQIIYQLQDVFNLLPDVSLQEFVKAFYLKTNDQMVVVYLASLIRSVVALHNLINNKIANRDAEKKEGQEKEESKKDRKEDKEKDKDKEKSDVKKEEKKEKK
Outline: as §1

UCHL1 = UCHL1 (UniProt P09936)
UCHL1, sequence (P09936 whole entry, looked up): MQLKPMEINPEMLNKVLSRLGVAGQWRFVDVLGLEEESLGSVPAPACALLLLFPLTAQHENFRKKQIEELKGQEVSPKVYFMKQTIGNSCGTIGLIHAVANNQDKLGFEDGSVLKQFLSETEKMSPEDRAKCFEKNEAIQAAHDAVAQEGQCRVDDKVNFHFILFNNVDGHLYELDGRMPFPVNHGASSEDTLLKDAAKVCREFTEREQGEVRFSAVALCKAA
Outline: as §1

UCHL3 = target: T4, UCHL3 (UniProt P15374)
T4 sequence (whole entry): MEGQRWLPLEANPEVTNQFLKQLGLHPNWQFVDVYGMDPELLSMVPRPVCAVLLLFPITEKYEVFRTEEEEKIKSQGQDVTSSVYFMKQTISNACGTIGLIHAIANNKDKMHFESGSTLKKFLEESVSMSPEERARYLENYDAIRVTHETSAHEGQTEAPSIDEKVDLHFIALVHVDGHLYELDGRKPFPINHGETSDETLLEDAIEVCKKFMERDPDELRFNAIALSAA
Outline: as §1

UCHL5 = target: T5, UCHL5 (UniProt Q9Y5K5)
T5 sequence (whole entry): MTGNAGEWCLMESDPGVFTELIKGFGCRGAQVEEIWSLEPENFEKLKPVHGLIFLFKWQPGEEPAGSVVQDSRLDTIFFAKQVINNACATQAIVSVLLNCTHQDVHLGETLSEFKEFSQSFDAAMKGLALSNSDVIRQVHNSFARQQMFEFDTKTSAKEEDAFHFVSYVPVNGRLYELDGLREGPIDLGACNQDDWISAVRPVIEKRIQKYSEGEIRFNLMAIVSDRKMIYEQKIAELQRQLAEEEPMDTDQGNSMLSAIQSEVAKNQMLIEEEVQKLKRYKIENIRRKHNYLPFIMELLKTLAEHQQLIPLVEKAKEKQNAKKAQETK
Outline: as §1

USP10 = USP10 (UniProt Q14694)
USP10, sequence (Q14694 whole entry): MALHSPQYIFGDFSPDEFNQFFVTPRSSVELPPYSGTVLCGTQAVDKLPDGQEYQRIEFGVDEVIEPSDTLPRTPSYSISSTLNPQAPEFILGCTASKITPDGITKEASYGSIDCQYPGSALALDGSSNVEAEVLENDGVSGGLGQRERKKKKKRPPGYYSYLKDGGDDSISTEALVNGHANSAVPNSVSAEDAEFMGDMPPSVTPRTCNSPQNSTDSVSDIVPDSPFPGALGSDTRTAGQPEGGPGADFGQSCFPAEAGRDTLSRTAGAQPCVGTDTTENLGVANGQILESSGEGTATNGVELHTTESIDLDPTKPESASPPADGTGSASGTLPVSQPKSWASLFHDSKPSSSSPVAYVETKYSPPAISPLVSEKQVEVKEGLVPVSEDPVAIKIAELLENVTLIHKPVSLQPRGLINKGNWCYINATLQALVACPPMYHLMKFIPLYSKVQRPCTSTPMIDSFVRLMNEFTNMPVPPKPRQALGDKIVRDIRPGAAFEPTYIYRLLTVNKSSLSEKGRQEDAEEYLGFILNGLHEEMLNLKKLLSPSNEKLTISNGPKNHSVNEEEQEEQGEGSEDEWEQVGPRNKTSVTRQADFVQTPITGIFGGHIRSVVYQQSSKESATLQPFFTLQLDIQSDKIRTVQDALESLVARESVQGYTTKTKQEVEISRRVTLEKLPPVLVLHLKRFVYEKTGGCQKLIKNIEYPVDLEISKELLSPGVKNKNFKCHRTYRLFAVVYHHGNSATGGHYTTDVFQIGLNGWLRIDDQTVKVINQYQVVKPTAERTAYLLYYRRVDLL
Outline: as §1

USP15 = target: T6, USP15 (UniProt Q9Y4E8)
T6 sequence (whole entry): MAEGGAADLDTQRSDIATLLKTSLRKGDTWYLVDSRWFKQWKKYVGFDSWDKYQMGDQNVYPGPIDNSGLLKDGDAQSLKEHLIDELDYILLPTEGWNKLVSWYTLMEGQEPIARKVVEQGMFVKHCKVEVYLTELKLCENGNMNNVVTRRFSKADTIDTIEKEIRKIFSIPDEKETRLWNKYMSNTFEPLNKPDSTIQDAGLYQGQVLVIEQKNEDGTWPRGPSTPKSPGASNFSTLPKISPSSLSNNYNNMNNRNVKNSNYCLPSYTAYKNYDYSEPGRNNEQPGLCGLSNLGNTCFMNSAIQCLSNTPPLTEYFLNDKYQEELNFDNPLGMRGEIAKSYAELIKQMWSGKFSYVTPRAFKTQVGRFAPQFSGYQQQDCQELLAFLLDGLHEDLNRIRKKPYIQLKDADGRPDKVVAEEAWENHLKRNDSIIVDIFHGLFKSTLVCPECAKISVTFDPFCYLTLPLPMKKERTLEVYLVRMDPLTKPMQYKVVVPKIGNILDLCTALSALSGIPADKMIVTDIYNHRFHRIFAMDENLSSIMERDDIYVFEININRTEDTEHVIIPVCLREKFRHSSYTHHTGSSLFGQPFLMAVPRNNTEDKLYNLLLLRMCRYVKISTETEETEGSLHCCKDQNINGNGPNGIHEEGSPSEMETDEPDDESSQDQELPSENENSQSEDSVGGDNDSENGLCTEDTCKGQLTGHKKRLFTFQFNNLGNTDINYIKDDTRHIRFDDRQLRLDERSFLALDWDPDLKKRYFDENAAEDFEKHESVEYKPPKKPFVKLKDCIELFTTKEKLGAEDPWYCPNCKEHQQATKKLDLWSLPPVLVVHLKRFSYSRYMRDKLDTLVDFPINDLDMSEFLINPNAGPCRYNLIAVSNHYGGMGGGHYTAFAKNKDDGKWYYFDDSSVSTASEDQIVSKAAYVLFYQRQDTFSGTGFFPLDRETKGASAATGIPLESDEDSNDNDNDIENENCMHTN
Outline: as §1

USP16 = USP16 (UniProt Q9Y5T5)
USP16, sequence (Q9Y5T5 whole entry, looked up): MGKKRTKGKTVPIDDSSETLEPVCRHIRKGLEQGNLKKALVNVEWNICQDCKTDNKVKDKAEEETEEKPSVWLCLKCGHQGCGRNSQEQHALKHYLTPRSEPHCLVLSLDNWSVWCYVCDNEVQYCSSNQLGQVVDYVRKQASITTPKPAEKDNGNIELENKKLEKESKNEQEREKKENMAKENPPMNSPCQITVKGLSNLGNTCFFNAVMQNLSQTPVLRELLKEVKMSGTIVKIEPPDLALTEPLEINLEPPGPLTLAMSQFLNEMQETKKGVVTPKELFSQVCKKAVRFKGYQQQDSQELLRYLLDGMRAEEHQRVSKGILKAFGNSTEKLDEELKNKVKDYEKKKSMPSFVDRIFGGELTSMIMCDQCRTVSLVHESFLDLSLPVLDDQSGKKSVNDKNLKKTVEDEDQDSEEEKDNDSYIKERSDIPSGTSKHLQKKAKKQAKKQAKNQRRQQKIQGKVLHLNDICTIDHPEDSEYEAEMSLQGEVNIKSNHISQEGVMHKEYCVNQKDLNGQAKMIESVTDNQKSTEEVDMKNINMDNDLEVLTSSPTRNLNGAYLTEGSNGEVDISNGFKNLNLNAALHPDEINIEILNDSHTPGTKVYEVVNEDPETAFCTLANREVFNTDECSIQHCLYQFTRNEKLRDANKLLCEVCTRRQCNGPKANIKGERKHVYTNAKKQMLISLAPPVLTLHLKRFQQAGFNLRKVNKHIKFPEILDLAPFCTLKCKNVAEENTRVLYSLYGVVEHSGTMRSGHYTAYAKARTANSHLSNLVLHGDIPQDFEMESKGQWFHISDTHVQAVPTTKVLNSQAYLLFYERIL
Outline: as §1

Measured: log2 ratio of Biotin-Ahx-Ub-VS probe labelling

O=C(CCl)N1CCN(c2nc3ccccc3o2)CC1
active: UCHL1 -1.49
inactive: OTUD6B -0.147 | OTUD7B -0.25 | PRPF8 0.299 | PSMD7 -0.247 | UCHL3 -0.125 | UCHL5 -0.319 | USP10 -0.131 | USP15 -0.407 | USP16 -0.379
